Consider 13 compounds from PubChem BioAssay (NCATS).

The structures appear in SMILES notation. Inconclusive results are not listed. Active and inactive are the calls of the source. The call rests on the fitted dose curve; in most records, active means well fitted curve in the direction sought with a large enough effect; inconclusive means small, poorly fitted or top-dose-only effect, or another doubt; inactive means no such curve, though single readings can be large; an effect the other way counts as inactive or inconclusive.

Assay [1] can be described thus: qHTS of pediatric cancer cell lines to identify multiple opportunities for drug repurposing: Primary screen for BT-37 cells (AID 1347094). Further: potency means the concentration at half of the fitted maximal effect. An outline of the steps:
(§1)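 Luminescence from CellTiter-Glo served as readout of metabolically active cells after 48 h compound exposure. Titrations: MIPE 11-point, from 0.78 nM; NPC 8-point, from 0.59 nM (final). Concentration-response curves came straight from the primary screen.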
For orientation: Quantitative high-throughput screening tests each substance at several concentrations.

Assay [2] in a line: qHTS of pediatric cancer cell lines to identify multiple opportunities for drug repurposing: Primary screen for NB-EBc1 cells (AID 1347095). Further: potency means the concentration at half of the fitted maximal effect. An outline of the steps:
as §1

Assay [3] can be described thus: qHTS of pediatric cancer cell lines to identify multiple opportunities for drug repurposing: Primary screen for U-2 OS cells (AID 1347096). Further: nearly all actives have a fitted effect of over 50% in size. Further: potency means the concentration at half of the fitted maximal effect. Put shortly:
(§2)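 Cells (500-1,000/well) rested 5 h, then received compounds for 48 h; metabolically active cells were measured by CellTiter-Glo luminescence. Final concentrations spanned up to 46 µM (MIPE, 11-point) or 0.59 nM-46 µM (NPC, 8-point) in primary screens, 11-point in follow-ups.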

Assay [4] can be described thus: qHTS of pediatric cancer cell lines to identify multiple opportunities for drug repurposing: Primary screen for Saos-2 cells (AID 1347097). Further: nearly all actives have a fitted effect of over 40% in size. An outline of the steps: as §1
The nature of assay [5]: qHTS of pediatric cancer cell lines to identify multiple opportunities for drug repurposing: Primary screen for LAN-5 cells (AID 1347100). Further: potency means the concentration at half of the fitted maximal effect. An outline of the steps: as §2
The nature of assay [6]: qHTS of pediatric cancer cell lines to identify multiple opportunities for drug repurposing: Primary screen for BT-12 cells (AID 1347101). Further: nearly all actives have a fitted effect of over 25% in size. Further: potency means the concentration at half of the fitted maximal effect. Put shortly: as §2
Assay [7] can be described thus: qHTS of pediatric cancer cell lines to identify multiple opportunities for drug repurposing: Primary screen for Rh18 cells (AID 1347102). Further: nearly all actives have a fitted effect of over 65% in size. Further: potency means the concentration at half of the fitted maximal effect. An outline of the steps: as §2
Assay [8] can be described thus: qHTS of pediatric cancer cell lines to identify multiple opportunities for drug repurposing: Primary screen for OHS-50 cells (AID 1347103). Further: nearly all actives have a fitted effect of over 40% in size. Further: potency means the concentration at half of the fitted maximal effect. Put shortly:
as §2

Assay [9] is described as follows: qHTS of pediatric cancer cell lines to identify multiple opportunities for drug repurposing: Primary screen for RD cells (AID 1347104). Further: nearly all actives have a fitted effect of over 55% in size. Further: potency means the concentration at half of the fitted maximal effect. Put shortly:
as §1

A short description of assay [10]: qHTS of pediatric cancer cell lines to identify multiple opportunities for drug repurposing: Primary screen for MG 63 (6-TG R) cells (AID 1347105). Further: nearly all actives have a fitted effect of over 50% in size. Further: potency means the concentration at half of the fitted maximal effect. Put shortly:
as §1

The nature of assay [11]: qHTS of pediatric cancer cell lines to identify multiple opportunities for drug repurposing: Primary screen for control Hh wild type fibroblast cells (AID 1347106).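 Further: series mostly up to about 46 µM; a drop in luminescence marks cytotoxicity and a rise apparent proliferation; nearly all actives have a fitted effect of over 55% in size.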 An outline of the steps:
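Cells (500-1,000/well) in growth media were settled 5 h at 37 degrees C, then given compounds for 48 h. Viability was read as CellTiter-Glo luminescence. Primary runs used MIPE at 11 points (0.78 nM-46 µM) and NPC at 8 points (0.59 nM-46 µM); follow-ups used 11 points.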

A short description of assay [12]: qHTS of pediatric cancer cell lines to identify multiple opportunities for drug repurposing: Primary screen for Rh30 cells (AID 1347107). Further: nearly all actives have a fitted effect of over 75% in size. Further: potency means the concentration at half of the fitted maximal effect. An outline of the steps: as §2
Assay [13] can be described thus: qHTS of pediatric cancer cell lines to identify multiple opportunities for drug repurposing: Primary screen for Rh41 cells (AID 1347108). Further: nearly all actives have a fitted effect of over 70% in size. Further: potency means the concentration at half of the fitted maximal effect. Put shortly:
as §1

A short description of assay [14]: qHTS of pediatric cancer cell lines to identify multiple opportunities for drug repurposing: Primary screen for SK-N-SH cells (AID 1347098).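 Further: DMSO served as neutral control and bortezomib at 2.3 µM as positive control; nearly all actives have a fitted effect of over 65% in size.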 Put shortly:
as §2

Assay [15] is described as follows: qHTS of pediatric cancer cell lines to identify multiple opportunities for drug repurposing: Primary screen for NB1643 cells (AID 1347099). Further: nearly all actives have a fitted effect of over 50% in size. Further: potency means the concentration at half of the fitted maximal effect. Put shortly:
as §1

The nature of assay [16]: qHTS of pediatric cancer cell lines to identify multiple opportunities for drug repurposing: Confirmatory screen for NB1643 cells (AID 1347109). Further: potency means the concentration at half of the fitted maximal effect; nearly all actives have a fitted effect of over 45% in size. Put shortly:
as §2

Assay [17] is described as follows: qHTS of pediatric cancer cell lines to identify multiple opportunities for drug repurposing: Confirmatory screen for A673 cells (AID 1347110).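 Further: potency means the concentration at half of the fitted maximal effect; cells exposed to compound for 48 h before the viability read; nearly all actives have a fitted effect of over 65% in size.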 Put shortly:
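A673 cells seeded at 500-1,000 cells/well, rested 5 h, then dosed; primary MIPE 11-point (0.78 nM to 46 µM), NPC (0.59 nM to 46 µM); confirmatory 11-point. CellTiter-Glo luminescence after 48 h.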

Assay [18] is described as follows: qHTS of pediatric cancer cell lines to identify multiple opportunities for drug repurposing: Confirmatory screen for SK-N-MC cells (AID 1347111).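 Further: potency means the concentration at half of the fitted maximal effect; cells exposed to compound for 48 h before the readout; nearly all actives have a fitted effect of over 70% in size.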 An outline of the steps:
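Seed 500-1,000 cells/well; rest 5 h at 37 degrees C. Pin-transfer compounds, 11-point titration. Incubate 48 h. Add CellTiter-Glo, 15 min RT, read luminescence.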

The nature of assay [19]: qHTS of pediatric cancer cell lines to identify multiple opportunities for drug repurposing: Confirmatory screen for LAN-5 cells (AID 1347113). Further: potency means the concentration at half of the fitted maximal effect; nearly all actives have a fitted effect of over 65% in size. Put shortly:
as §2

As for `CON=C(C(=O)N[C@@H]1C(=O)N2C(C(=O)O)=C(Cn3ccc(=N)n3CCO)CS[C@H]12)c1csc(N)n1`, the Potency entry in assay [1], in assay [2], in assay [3], in assay [4], in [5] and in [6] was “inactive” each time. Moreover, the Potency result in [7], in assay [8], in [9], in assay [10], in assay [11] and in [12] was “inactive” each time. In addition, the Potency result in assay [13] was “inactive”.

Consider `COc1ccnc2[nH]cc(C(=O)C(=O)N3CCN(C(=O)c4ccccc4)C[C@@H]3C)c12`, for which the Potency entry in [1], in assay [2], in assay [3], in assay [4], in [5] and in assay [6] was “inactive” throughout. Besides, the Potency result in [8], in [10], in assay [11], in assay [12] and in assay [13] was “inactive” throughout.

Take `C[C@@H]1[C@H](C)CC[C@]2(C(=O)O)CC[C@]3(C)C(=CC[C@@H]4[C@@]5(C)C[C@@H](O)[C@H](O)[C@@](C)(CO)[C@H]5CC[C@]43C)[C@@H]12`: the Potency result in assay [1], in assay [2], in [3], in assay [14], in [15] and in assay [5] was “inactive” in each case. Besides, the Potency result in [6], in assay [7], in [9], in assay [10], in assay [11] and in assay [12] was “inactive” throughout. Further, the Potency entry in assay [13] was “inactive”.

For the compound `COC(=O)[C@H](CCCN=C(N)N)NS(=O)(=O)c1ccc(C)cc1`, the Potency entry in assay [1], in assay [2], in assay [3], in [15], in assay [5] and in [8] was “inactive” each time. The Potency entry in assay [9], in assay [10], in assay [11], in assay [12] and in assay [13] was “inactive” each time.

As for `Cc1ccccc1C(=O)Nc1ccc(C(=O)N2CCCC(O)c3cc(Cl)ccc32)c(C)c1` (stereo not drawn), the Potency result in assay [1], in assay [2], in assay [3], in assay [14], in assay [15] and in assay [5] was “inactive” in each case. For the same compound, the Potency entry in assay [6], in [7], in assay [8], in assay [9], in [11] and in assay [12] was “inactive” in each case. In addition, in assay [13], the Potency result was “inactive”.

In the case of `CCN(C(=O)c1c(O)c2c(Cl)cccc2n(C)c1=O)c1ccccc1`, the Potency in assay [1] is 21700 nM (active). Besides, the Potency result in assay [2], in assay [3], in [14], in [15], in assay [5] and in assay [7] was “inactive” each time. The Potency entry in [8], in [9], in assay [10], in assay [11], in [12] and in assay [13] was “inactive” each time.

On to `Cc1cc(O)c2c(c1)C(=O)c1cccc(O)c1C2=O`, for which the Potency result in assay [1], in assay [2], in assay [3], in [14], in assay [15] and in assay [6] was “inactive” each time. Besides, the Potency entry in assay [7], in [8], in assay [9], in [10], in assay [11] and in assay [12] was “inactive” each time. Also, the Potency result in assay [13] is “inactive”.

As for `C[C@](Cc1c[nH]c2ccccc12)(NC(=O)OC1C2CC3CC(C2)CC1C3)C(=O)NC[C@H](NC(=O)CCC(=O)O)c1ccccc1` (stereo partly drawn), the Potency result in assay [1], in assay [2], in assay [3], in assay [4], in [7] and in assay [8] was “inactive” throughout. The Potency entry in [9], in assay [10], in assay [11], in assay [12] and in [13] was “inactive” each time.

In the case of `CC[C@H]1OC(=O)[C@H](C)[C@@H](O[C@H]2C[C@@](C)(OC)[C@@H](O)[C@H](C)O2)[C@H](C)[C@@H](O[C@@H]2O[C@H](C)C[C@H](N(C)C)[C@@H]2O)[C@](C)(OC)C[C@@H](C)C(=O)[C@H](C)[C@@H](O)[C@]1(C)O`, the Potency entry in assay [1], in [2], in assay [3], in [4], in assay [5] and in assay [6] was “inactive” throughout. In addition, the Potency entry in assay [7], in assay [8], in assay [9], in [10], in assay [11] and in assay [12] was “inactive” each time. Also, the Potency result in assay [13] was “inactive”.

Turning to `c1cncc(CN2CCC(n3ncc4c(N5CCOCC5)nc(-c5ccc6[nH]ccc6c5)nc43)CC2)c1`, the Potency in [1] was 7690 nM (active); in [2] it was 4690 nM (active); in assay [15], 6620 nM (active); in assay [5] it was 14800 nM (active); in [6], 13700 nM (active); in assay [7], 5900 nM (active). In addition, the Potency was 2170 nM (active) in assay [8]; 6620 nM (active) in assay [9]; 14800 nM (active) in assay [10]; 14800 nM (active) in assay [12]; 3320 nM (active) in [13]. Also, in assay [3], the Potency result was “inactive”.

For the compound `N#CNC(=NCCCCCCOc1ccc(Cl)cc1)Nc1ccncc1`, the Potency in [1] is 3.9 nM (active); in assay [2], 1 nM (active); in [3], 18.7 nM (active); in [15], 7.4 nM (active); in assay [5] it was 1 nM (active); in [7], 18.7 nM (active). Moreover, the Potency in assay [8] is 21700 nM (active); in assay [9], 5.9 nM (active); in [10] it was 14800 nM (active); in assay [12], 5.9 nM (active); in assay [13], 5.9 nM (active); in assay [16], 14.7 nM (active). Also, the Potency in assay [17] is 11.7 nM (active); in assay [18] it was 14.7 nM (active); in assay [19], 11.7 nM (active). In assay [11], the Potency entry was “inactive”.

As for `Cn1cc(C=CC(=O)c2cccc(F)c2)cc1C=CC(=O)NO`, the Potency entry in assay [1], in assay [2], in assay [3], in assay [6], in [7] and in assay [10] was “inactive” throughout. Further, the Potency entry in assay [11] and in [12] was “inactive” throughout. Further, the Potency in assay [15] was 4690 nM (active).

In the case of `CCn1c(=O)c2c(nc(C=Cc3ccc(OC)c(OC)c3)n2C)n(CC)c1=O`, the Potency result in [1], in assay [2], in assay [3], in assay [4], in [5] and in [6] was “inactive” each time. Moreover, the Potency result in assay [7], in [10], in assay [11] and in assay [12] was “inactive” each time.
